# In the library only some 3.1% were active in any assay of this set; here they are far more common.
# FBA Mtb inh = inhibits M. tuberculosis FBA enzyme. P9WQA3. purified M. tuberculosis FBA, fluorescence read-out. inhibition, % at 1 µM. hit rate 2.3% among 360,000;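 further: 0% = vehicle and 100% = reference inhibitor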
# Target sequence (P9WQA3 whole entry, looked up): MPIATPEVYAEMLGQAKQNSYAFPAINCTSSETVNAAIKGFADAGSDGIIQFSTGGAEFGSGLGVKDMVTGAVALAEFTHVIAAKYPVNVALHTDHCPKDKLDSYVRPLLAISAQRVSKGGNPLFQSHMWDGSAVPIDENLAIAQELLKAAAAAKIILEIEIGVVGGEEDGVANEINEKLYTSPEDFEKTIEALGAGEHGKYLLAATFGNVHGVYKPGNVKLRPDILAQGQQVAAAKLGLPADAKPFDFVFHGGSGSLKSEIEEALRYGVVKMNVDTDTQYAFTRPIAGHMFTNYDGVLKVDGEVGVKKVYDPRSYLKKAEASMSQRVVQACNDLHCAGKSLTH
# 3CLpro inhibitor = SARS-CoV 3CLpro protease inhibition | P0C6X7 | recombinant SARS-CoV 3CLpro, quenched FRET peptide cleavage | inhibition, % at 6 µM | hit rate 0.14% among 290,000; in the data active means inhibition above about 12%
# FadD28 FP inh = inhibitors of Mycobacterium tuberculosis FadD28 bisubstrate binding; FadD28 bisubstrate probe binding, fluorescence polarization; inhibition, % at 12.5 µM; hit rate 0.22% among 360,000; in the data active means inhibition above about 8.5%, passing the limit was not always enough; inconclusive means no clear call, values can overlap the other calls
# Mtb BioA inh = BioA (M. tuberculosis) enzyme inhibition. inhibition, % at 9.99 µM. purified M. tuberculosis BioA enzyme, plate reader. hit rate 0.096% among 360,000; in the data active means inhibition above about 40%; inconclusive means no clear call, values can overlap the other calls
# GDH-TPI counter-1 = GDH-TPI coupled enzyme inhibition counter-screen | GDH-TPI coupled enzyme counterscreen, NADH absorbance | inhibition, % at 4.8 µM | hit rate 1.2% among 360,000 | AID 588335; in the data active means inhibition above about 30%;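 further: 0% = DMSO wells and 100% = wells lacking the enzyme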
# Mtb FBA confirm = confirmation of M. tuberculosis fructose-bisphosphate aldolase inhibitors. shares compounds with FBA Mtb inh. purified M. tuberculosis FBA, fluorescence read-out. inhibition, % at 1 µM. hit rate 78% among 5,600. AID 651616;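 further: 0% = vehicle wells and 100% = reference inhibitor wells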
# GDH-TPI counter-2 = inhibits GDH-TPI coupling enzymes, flagging Mtb FBA hits; GDH-TPI coupled enzyme counterscreen, fluorescence; inhibition, % at 1 µM; hit rate 81% among 5,600; shares compounds with FBA Mtb inh; in the data active means inhibition above about 10%
# GDH-TPI DR = counter-screen for M. tuberculosis FBA inhibitors: GDH-TPI dose response; hit rate 79% among 170; AID 652145; GDH-TPI coupled enzyme assay, fluorescence, artifact counterscreen; IC50, µM; shares compounds with FBA Mtb inh; call rule not given here
# Starred values were filed as active, the others as inactive; ? = inconclusive; . = no result shown; + = active, no number. Unless noted, no stated cut-off is given here; in the data, active means inhibition above about 27%; inactive means the rest.
SMILES,FBA Mtb inh,3CLpro inhibitor,FadD28 FP inh,Mtb BioA inh,GDH-TPI counter-1,Mtb FBA confirm,GDH-TPI counter-2,others
CC(C)Sc1nc(N2CCCC2)c2c(c1C#N)CC(C)(C)OC2,6,-5,-1,-2,13,.,.,
O=C(COc1ccc2c3c(c(=O)oc2c1)CCC3)N1CCN(c2ccc(F)cc2)CC1,8,3,2,5,26,.,.,
CCc1c(C)nc2cc(-c3ccccc3)[nH]n2c1=O,25,-6,-2,-1,-8,.,.,
Nc1cc(Cl)ccc1C(=O)OCC(=O)NC1CCCCCCC1,27*,.,0,.,7,73*,56*,
CC(C)CC#Cc1cnc2c(c1)C(=O)N([C@H](C)CO)C[C@H](C)[C@H](CN(C)C(=O)c1cccnc1)O2,.,.,.,-1,.,.,.,
O=C(C[C@H]1CC[C@@H](NS(=O)(=O)c2ccc(F)cc2)[C@H](CO)O1)N1CCC(Cc2ccccc2)CC1,.,.,.,2,.,.,.,
Cc1ccc2nc3c(cc(C(=O)NCc4ccco4)c(=N)n3Cc3ccco3)c(=O)n2c1,42*,-2,0,-2,14,49*,36*,
COCC(=O)N(C)C[C@@H]1Oc2ncc(C#Cc3cccnc3)cc2C(=O)N([C@H](C)CO)C[C@@H]1C,.,.,.,1,.,.,.,
CN(C)c1ccc(CNC(=O)C2(C)Cc3c(-c4ccc(N(C)C)cc4)ccnc3O2)cc1 (configuration not stated),46*,.,0,-1,30,58*,50*,
O=C(C[C@H]1CC[C@@H](NC(=O)CC2CC2)[C@H](CO)O1)NCc1ccc(Cl)cc1,.,.,.,-1,.,.,.,
C[C@@H]1CN([C@H](C)CO)S(=O)(=O)c2ccc(C#Cc3ccccn3)cc2O[C@H]1CN(C)C(=O)C1CC1,.,.,.,5,.,.,.,
Nc1c(C(=O)Nc2nccs2)sc2nc(-c3cccs3)cc(C(F)(F)F)c12,42*,0,-2,.,10,39*,28*,
CC(NC(=O)c1ccccc1NS(C)(=O)=O)c1ccccc1 (configuration not stated),42*,-11,-2,2,7,133*,106*,
CC(=O)Nc1ccc2c(c1)C(=O)N(C)[C@H]1CC[C@H](CC(=O)NCc3ccccc3)O[C@H]1CO2,.,.,.,14,.,.,.,
Cc1ccc(C2C3=C(CC(C)(C)CC3=O)Nc3n[nH]c(C)c32)cc1 (configuration not stated),28*,5,-4,0,21,109*,94*,
CN1CCN(c2c(F)cc3c(=O)c(C(=O)O)cn4c3c2SCC4)CC1,28*,-4,0,1,15,+,+,
CCOc1c2ccc(C(=O)NCC34CC5CC(CC(C5)C3)C4)cc2nn1CC,39*,7,1,-3,8,1,6,
CCOC(CCNC(=O)c1cn(CCOC)c(=O)c2c1c1ccccc1n2C)OCC,30*,-1,-2,-1,5,77*,66*,
C[C@@H]1CN([C@@H](C)CO)S(=O)(=O)c2ccc(C3=CCCCC3)cc2O[C@H]1CN(C)C(=O)c1ccc(F)cc1,.,.,.,-1,.,.,.,
N#C/C(=C\c1c(N2CCC(C(N)=O)CC2)nc2ccccn2c1=O)C(=O)NC1CCCCC1,-10,-1,-4,4,5,.,.,
CCOC(=O)N1CCN(C(=O)c2cc(-c3ccc(OCC)cc3)nc3ccccc23)CC1,77*,0,-2,0,26,103*,71*,
Cc1nn(-c2ccccn2)c2nc(-c3cccs3)cc(C(=O)NCc3ccco3)c12,48*,2,-6,.,30,59*,61*,
Cc1ccc2c(CN3CCN(CCO)CC3)cc(=O)oc2c1C,-1,1,0,.,2,.,.,
COc1ccc2ccc(=O)oc2c1,68*,0,-3,-2,16,88*,82*,
CCOC(=O)COc1nc2c(c(-c3ccco3)c1C#N)CCc1ccccc1-2,30*,-6,-4,-2,5,25,14*,
SMILES,FBA Mtb inh,3CLpro inhibitor,FadD28 FP inh,Mtb BioA inh,GDH-TPI counter-1,Mtb FBA confirm,GDH-TPI counter-2,others
CCc1cc(=O)oc2cc(C)cc(OCC(=O)NCCc3c[nH]c4ccccc34)c12,9,3,2,0,6,.,.,
O=C(O)[C@H]1[C@H](CO)[C@H]2Cn3c(ccc(-c4ccccc4)c3=O)[C@H]2N1CCc1ccccc1,.,.,.,3,.,.,.,
c1cnc2cc(-c3ccsc3)ncc2c1,29*,.,-2,2,15,8,5,
COc1cc2[nH]c(C(=O)N3CCN(c4ccccc4F)CC3)cc2c(OC)c1OC,44*,3,0,1,11,+,+,
O=C(NCc1ccccn1)[C@@H]1[C@@H](CO)[C@@H]2Cn3c(cccc3=O)[C@H]1N2CC1CCCCC1,.,.,.,-1,.,.,.,
CC(C)c1nc(NCC2CCCO2)c(C#N)c2c1COC(C)(C)C2 (configuration not stated),55*,4,-5,0,8,123*,101*,
COc1ccc(-c2cc(C(=O)NCCCN3CCOCC3)c3cc(C(C)C)ccc3n2)cc1,70*,-8,-4,2,7,+,141*,
CN(C)C(=O)Oc1ccc(-c2cn3cc(Cl)ccc3n2)cc1,13,-3,-1,-1,16,.,.,
C[C@H](CO)N1C[C@H](C)[C@H](CN(C)C(=O)c2ccccc2F)Oc2cc(-c3ccccc3)ccc2S1(=O)=O,.,.,.,3,.,.,.,
CC(C)NC(=O)N(C)C[C@@H]1Oc2ncc(C#Cc3ccncc3)cc2C(=O)N([C@@H](C)CO)C[C@H]1C,.,.,.,-2,.,.,.,
C[C@H](O)[C@@H]1C(=O)N2CCc3c([nH]c4ccccc34)[C@@H]2C[C@@H]1N(C)C(=O)NC1CCCCC1,87*,.,0,.,11,157*,116*,
Cc1ccc2[nH]c(=O)c3cc(C(=O)N(CCCOC(C)C)Cc4ccco4)sc3c2c1,28*,-5,-2,0,12,22,11*,
COC(=O)C[C@@H]1CC[C@H]2[C@H](COc3ccc(NS(=O)(=O)c4ccc(C)cc4)cc3C(=O)N2C)O1,.,.,.,-2,.,.,.,
Cc1cccc(C)c1OCC(O)CN(Cc1ccccc1O)C1CCCCC1 (configuration not stated),32*,1,-5,-1,-1,44*,31*,
CC1(C)Oc2ccc3ccc(=O)oc3c2CC1O (configuration not stated),78*,1,-1,0,27,80*,69*,
COC(=O)C1=CN(Cc2ccc(OC)c(OC)c2)C=C(C(=O)OC)C1c1ccc(O)cc1,64*,7,-1,13,9,+,+,
c1cncc(-c2nnc(-c3cccs3)o2)c1,51*,1,0,.,20,70*,47*,
C[C@@H]1CCCCO[C@H](CN(C)Cc2ccc(C(F)(F)F)cc2)[C@@H](C)CN([C@@H](C)CO)C(=O)c2cc(NS(=O)(=O)c3ccc(F)cc3)ccc2O1,.,.,.,2,.,.,.,
CC1(C)Cc2c(C#N)c(N3CCOCC3)nc(Cc3ccccc3)c2CO1,35*,-2,-1,0,5,65*,52*,
CC(/C=N/NC(=O)CN1CCN(Cc2ccc(Cl)cc2)CC1)=C\c1ccco1,-1,-2,-3,.,30,.,.,

# Screening results (PubChem BioAssay)
